High-throughput results from PubChem BioAssay.
TSHR antag: human thyrotropin receptor antagonism; AID 504810; hit rate 0.2% among 330,000; P16473; TSHR-expressing cells, TSH-stimulated cAMP HTRF, 2 h; hits give low values; activity change, negative = inhibition, % at 11.5 µM;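 active = activity change below a set negative limit, meaning inhibition stronger than a set level, cut at about -70% in these data; inconclusive = activity change between two set negative limits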; note: % is set by controls: 0 for no effect and ±100 for the full control effect
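TSHR-expressing cells were treated with compounds, then stimulated with TSH at EC80 (4nM final) for 2 hours at 37 deg C. Cellular cAMP was measured by HTRF competition between lysate cAMP and cAMP-d2 for a cryptate-labelled anti-cAMP antibody.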
TCR activator: T cell receptor activation; AID 504894; primary human leukocytes, anti-CD3, IL-2 HTRF, 48 h; 330,000 tested, under 10 active; Potency, µM (series often up to 9.22 µM), for inactives: at the top dose activation of IL-2 secretion, most hits filed as activators; note: % of control where 0% means no effect
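Primary human leukocytes incubated 48 hr with anti-CD3 beads plus compound, without co-stimulation. Secreted IL-2 measured by HTRF (europium cryptate/d2 anti-IL-2 pair, 320 nm excitation, 665 nm emission).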
GLS inhibitor: inhibitors of human glutaminase (GLS) | O94925 | GLS enzymatic activity, qHTS titration | Potency, µM (doses to about 45.5 µM), for inactives: at the highest dose activity change, negative = inhibition, hits mostly inhibitors | hit rate 0.21% among 410,000; note: potency is the fitted concentration of half-maximal effect; % is set by controls: 0 for no effect and ±100 for the full control effect
Target sequence (O94925 whole entry, looked up): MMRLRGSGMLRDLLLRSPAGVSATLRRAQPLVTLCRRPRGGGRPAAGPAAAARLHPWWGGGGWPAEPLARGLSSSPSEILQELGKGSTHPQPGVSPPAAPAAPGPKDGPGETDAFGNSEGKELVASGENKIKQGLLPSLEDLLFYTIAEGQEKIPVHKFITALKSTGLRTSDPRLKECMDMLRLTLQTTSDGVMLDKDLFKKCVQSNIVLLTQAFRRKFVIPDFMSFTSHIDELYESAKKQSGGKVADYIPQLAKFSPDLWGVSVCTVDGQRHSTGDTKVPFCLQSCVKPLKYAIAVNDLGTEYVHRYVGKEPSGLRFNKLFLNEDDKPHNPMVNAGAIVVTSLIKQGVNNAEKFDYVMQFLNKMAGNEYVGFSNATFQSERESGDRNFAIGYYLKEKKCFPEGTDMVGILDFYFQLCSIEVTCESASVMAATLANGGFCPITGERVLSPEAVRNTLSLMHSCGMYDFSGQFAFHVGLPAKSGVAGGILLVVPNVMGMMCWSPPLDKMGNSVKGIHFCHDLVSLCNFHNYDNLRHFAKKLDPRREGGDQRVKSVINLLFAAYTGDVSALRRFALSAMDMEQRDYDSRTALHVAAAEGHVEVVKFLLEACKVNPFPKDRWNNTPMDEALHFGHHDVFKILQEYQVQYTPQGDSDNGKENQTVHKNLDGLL
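hKGA in 45 mM KH2PO4 pH 8.2, 0.02% Tween-20 with pin-transferred compounds; 1 mM L-glutamine (stock) plus glutamate oxidase/HRP/Amplex Red coupling added. Fluorescence read initially and after 30 min at RT.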
p53 reactivator: mutant p53 re-activation in reporter cells; H1299 p53-A138V BP100-luciferase reporter, luminescence, 24 h; Potency, µM (doses to about 92.2 µM), inactives show at the top dose activity change, positive = activation, most hits filed as activators; hit rate 0.063% among 320,000; AID 504706; note: potency is the fitted concentration of half-maximal effect; % of control where 0% means no effect; nearly all actives have a fitted effect of over 45% in size
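p53-null H1299 cells stably carrying temperature-sensitive p53-A138V and a BP100-luciferase reporter were pinned with compounds (4-point, 1:5 series) and held 24 hrs at 37 deg C. Luminescence was read 10 min after detection reagent.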
N370S GC: inhibits or activates N370S mutant glucocerebrosidase | P04062 | Potency, µM (highest dose often 59.4 µM), for inactives: at the highest dose activity change, negative = inhibition, usual class: inhibitors | N370S GC spleen homogenate, 4MU-glucoside fluorescence | hit rate 0.092% among 330,000;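 note: potency is the fitted concentration of half-maximal effect; 0% = full enzyme activity and -100% = no enzyme basal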
BRCA1 expr act: BRCA1 expression activation; MCF7-BRCA1-FFLuc reporter, luminescence, 48 h; response scale: scaled: vehicle 0%, 10 µM genistein 100%; Potency, µM (series often up to 46.1 µM), for inactives: top-dose activation, actives largely listed as activators; hit rate 1.1% among 380,000; AID 624202; note: potency is the fitted concentration of half-maximal effect; nearly all actives have a fitted effect of over 80% in size
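Cells: MCF7-BRCA1-FFLuc, 2000/well. Exposure: 48 h, 37 °C, 5% CO2. Read: luminescence, 15 min post-substrate. Controls: genistein 10 microM (maximal activation), DMSO (neutral).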
The depositor's hits bear a star; ? = inconclusive; / = no result shown; [ ] = dose if it differs, or a comment. Hits are enriched below; roughly 1.4% of the tested compounds scored in any of these assays. Unless noted, calls come from the whole dose curve; as a rule, active = well fitted curve in the direction sought with a large enough effect; inconclusive = small, poorly fitted or top-dose-only effect, or another doubt; inactive = no such curve, though single readings can be large; an effect the other way counts as inactive or inconclusive.

SMILES | TSHR antag | TCR activator | GLS inhibitor | p53 reactivator | N370S GC | BRCA1 expr act
Cc1cc2c(s1)c1c(n2C)C(=O)N(Cc2ccccc2F)C1 | -0.5 | / | / | / | / | /
C(=C\c1ccccc1)/C=N/N1CCN(c2ccccn2)CC1 | -6.5 | 4.2% | 9.3% | 24.1% | 22.7% | ?
COC(=O)C(Cc1ccc(O)cc1)N1Cc2ccccc2C1=O (stereo not drawn) | -0.5 | -2.6% | 19.8% | ? | -12.7% | 10µM*
COc1ccccc1/C=N/Nc1nncc2ccccc12 | 24.2 | 3.9%[46.1 µM] | -0.3% | ? | 8.1% | 10µM*
CN(C(=O)CN1C(=O)/C(=C/c2ccccc2Cl)SC1=S)C1CCS(=O)(=O)C1 (stereo not drawn) | -126.4* | 3.4% | -0.9% | 16.4% | 1.9% | -2.1%
CCc1ccccc1NC(=O)c1ccc2[nH]c(C)c(C)c2c1 | / | / | -1.8% | / | / | 8.91µM*
CCCn1c(NCc2cccc(OC)c2O)nc2ccccc21 | 1.4 | -2.5%[46.1 µM] | 9.8% | 16.1% | -1.0% | 6.31µM*
CC1CCc2c(sc(NC(=S)NC(=O)c3ccccc3)c2C#N)C1 (stereo not drawn) | 5.7 | 0.4% | -5.6% | 12.0% | -2.0% | 11.2µM*
Cn1c(CNc2ccc(O)cc2)nc2ccccc21 | 2.6 | 8.4% | 38.3% | 24.6% | -3.8% | ?
Fc1cccc(Cc2c(-c3ccco3)nc3ccc(Br)cn23)c1 | / | / | 15.8µM* | / | / | -16.7%
Cc1cc(SCc2ccc([N+](=O)[O-])cc2)nc(=O)[nH]1 | -138.4* | -7.1% | -11.5% | 6.0% | 1.5% | 3.4%
COC(=O)c1cc(-c2c[nH]c3ccccc23)n[nH]1 | -85.5* | 1.8% | 12.4% | 18.6% | -1.7% | -8.1%
COc1ccccc1NS(=O)(=O)c1cc(NC(=O)C(C)NC(N)=O)ccc1N1CCCC1 (stereo not drawn) | 32.9 | / | 18.2% | 3.8% | / | -12.7%
Nc1cc2c3c(cccc3c1)C(=O)N(CCN1CCCC1)C2=O | -31.5 | 7.0% | -9.8% | 0.2% | -6.4% | -78.5%
COc1ccccc1NS(=O)(=O)c1cc(N)ccc1N1CCOCC1 | -21.6 | 0.7% | -6.0% | -13.3% | / | -21.4%
CCCN1CNc2c(c(=O)[nH]c(=S)n2CCc2cc(OC)cc(OC)c2)C1 | / | / | / | / | / | 0.0%
COc1ccc2oc(C(=O)N(C)CCOc3ccccc3)c(C)c2c1 | -7.1 | -0.5% | 1.8% | 3.5% | 7.9% | 11.2µM*
Cc1cc(C)cc(NC(=S)NC(=O)C2CC2)c1 | -1.0 | 1.2% | -9.9% | -7.8% | 0.4% | 1.6%
CC(C)(C)c1cc2nc3c(c(=O)n2[nH]1)CN(Cc1ccccc1)C3=O | -79.3* | -0.1% | 6.0% | -0.5% | 8.3% | 0.8%
CCCCNC(=O)c1sc(=S)n2c1[nH]c(=O)c1ccccc12 | -73.9* | 0.4% | ? | 29.1% | 15.5% | -33.5%
O=C(NCc1cccs1)c1ccncc1 | 1.6 | -4.0% | 7.7% | -0.7% | -2.0% | -1.2%
O=C(NC1CCCC1)c1cnn2c1NC(=C1CC1)C=C2C(F)F | / | / | / | / | / | -16.8%
Oc1ccccc1/C=N/N1CCN(c2ccccn2)CC1 | -6.9 | 1.2% | 21.0% | 16.1% | 5.0% | 10µM*
CC(=O)Nc1ccc(NC(=O)COC(=O)c2ccccc2OCc2cccc(Br)c2)cc1 | / | / | / | / | / | 11.8%
C=CCNC(=S)NNC(=O)COc1ccc2cc(Br)ccc2c1 | -12.9 | -8.3% | -12.9% | 9.9% | -0.8% | 10µM*
SMILES | TSHR antag | TCR activator | GLS inhibitor | p53 reactivator | N370S GC | BRCA1 expr act
CCc1ccc(NS(=O)(=O)c2cc3[nH]c(=O)c(=O)[nH]c3cc2C)cc1 | -140.2* | -7.1% | 10.0% | -7.5% | ? | 1.0%
O=C(Nc1nccs1)c1ccc2ccccc2n1 | -1.1 | -0.6% | 3.7% | ? | 2.2% | 44.5%
O=C(NCCc1c[nH]c2ccccc12)c1cc(Cl)c2c(c1)OCO2 | 1.9 | 2.9% | -0.7% | ? | -0.5% | 3.55µM*
O=[N+]([O-])c1ccc(-c2cc3ccccc3[nH]2)cc1 | / | / | / | / | / | 33.6%
C=CCSc1nnc(-c2ccc([N+](=O)[O-])cc2)o1 | 2.9 | -46.7% | 1.3% | ? | -0.4% | 10µM*
CSC1=C(C#N)C(c2ccc(Cl)cc2)C2=C(CC(C)(C)CC2=O)N1 (stereo not drawn) | 4.9 | -1.2% | -5.9% | -6.8% | -0.4%[2.35 µM] | -38.5%
Cc1ccccc1Nc1nc(N)c(C(=O)c2ccccc2Cl)s1 | / | / | -6.5% | / | / | /
O=C(Nc1ccc(Nc2ccccc2)cc1)c1ccc(Cl)c([N+](=O)[O-])c1 | -26.3 | -3.0% | 0.5% | 1.8% | -6.5% | -87.6%
O=[N+]([O-])c1cccc(C=NN2CCCCCC2)c1 | / | 1.9% | 12.6% | / | / | 12.6µM*
Cc1nc2sc(C(N)=O)c(N)c2c(C)c1CC(=O)c1ccccc1 | 24.4 | 0.0% | -7.4% | -1.8% | -0.6% | 11.2µM*
N/C(=N\OC(=O)c1ccc(Cl)cc1)c1ccc(Cl)cc1 | 22.1 | -0.1%[46.1 µM] | 0.8% | ? | 7.6% | 11.2µM*
O=C(NC1CCCCCCC1)c1ccc(F)cc1 | -14.8 | 6.8% | -9.3% | ? | -12.4% | 2.82µM*
Cc1cccc(NC(=O)c2sc3nc(N)c(C#N)cc3c2N)c1 | -16.2 | -2.1%[46.1 µM] | 16.6% | ? | -7.7% | 3.16µM*
O=C(NC(=S)Nc1ccccc1[N+](=O)[O-])c1ccccc1Cl | 4.3 | 5.9% | 0.0% | 11.7% | 4.8% | 12.6µM*
O=C(OCC(=O)N1CCc2ccccc2C1)c1c(F)cccc1Cl | 2.2 | / | -3.0% | ? | / | 6.31µM*
Cc1ccc(F)cc1-c1ccc(C(=O)N=C(N)N)o1 | / | / | / | / | -6.9% | /
COc1cccc(NC(=O)Nc2ccc3nc(C)c(C)nc3c2)c1 | -4.3 | 2.4% | 0.8% | / | 11.2% | ?
CCOC(=O)c1ccc(NC(=O)c2ccc(NC(=O)c3ccccc3)cc2)cc1 | -9.1 | 4.6% | -1.7% | -2.2% | 0.7% | 18.2%
CC1CCCN(c2ccc(C(=O)NCc3cccs3)cn2)C1 (stereo not drawn) | -10.7 | -4.1%[46.1 µM] | -4.5% | ? | 0.1% | 10µM*
Cc1ccc(NCc2nc3ccccc3n2C)cc1 | 6.4 | 4.7% | 10.3% | / | 12.9% | 62.1%
CCOC(=O)c1cc2c(=O)c3ccccc3oc2nc1C | -4.3 | -24.7% | -2.1% | ? | 1.0% | -2.7%
O=C(CN1C(=O)CCC1=O)c1ccc(-c2ccccc2)cc1 | 11.2 | -0.5%[46.1 µM] | -8.1% | 6.1% | 8.1% | 12.6µM*
CC(C)(C)c1nnc(NC(=O)Nc2ccc(Cl)cc2)s1 | -11.3 | 0.6% | 2.4% | 3.6% | 12.4% | 86.1%
CCOc1ccc(NC(=O)c2ccc(F)cc2F)cc1 | / | 1.0% | 3.8% | / | / | 11.2µM*
Nc1cc(N)[nH]c(=S)n1 | / | / | / | / | / | 5.5%
Cc1occc1C(=O)NN=C1C2CC3CC(C2)CC1C3 | -11.2 | -1.1%[46.1 µM] | 0.4% | 12.6µM* | -19.2% | ?
O=C(Cc1ccccc1)Nc1ccc2c(c1)OC1(CCCC1)O2 | -6.7 | -6.0% | -2.0% | ? | / | 3.98µM*
O=C(/C=C/c1ccccc1)OCC(=O)c1c[nH]c2ccccc12 | -2.8 | 6.3% | -14.9% | 4.8% | / | -23.2%
